Results with a measured potency or affinity are listed apart. Results filed as inconclusive are left out. The source made the active and inactive calls.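 Rule for the calls: active = samples whose fitted half-maximal inhibition concentration is no more than ten times the top valid dose tested; inconclusive = flat response between -70 and -30, or invalid curve fit; inactive = flat within 30 of zero, potency above limit, or signal rising.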
Biological target: Trypsin (Sus scrofa) (UniProt P00761)
Assay: porcine trypsin inhibitors, dose response, selectivity assay for Rce1 protease inhibitor project, biochemical, quenched peptide fluorescence, cherry-pick (AID 488789);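 note: more negative means stronger trypsin inhibition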
Settings: quenched peptide cleavage fluorescence; series mostly up to 10 µM

Chain of Trypsin (Sus scrofa) (P00761 whole entry, looked up): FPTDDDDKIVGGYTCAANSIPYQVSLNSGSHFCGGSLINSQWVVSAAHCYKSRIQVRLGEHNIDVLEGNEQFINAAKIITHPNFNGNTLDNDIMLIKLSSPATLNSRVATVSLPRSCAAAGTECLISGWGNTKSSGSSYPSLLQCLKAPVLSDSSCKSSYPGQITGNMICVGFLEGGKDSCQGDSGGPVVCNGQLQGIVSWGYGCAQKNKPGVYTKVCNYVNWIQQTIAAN

Row | SMILES | outcome
1 | CC(=O)c1ccc(-c2ccc(C(=O)N3CCC(C(N)=O)CC3)o2)cc1 | inactive
2 | CN(C(=O)c1ccc2c(c1)SC1=NS(=O)(=O)CCN12)C(c1ccccc1)c1ccccc1 | inactive
3 | COC(=O)c1ccccc1NC(=O)NCc1cccnc1 | inactive
4 | O=C(COC(=O)c1ccc(S(=O)(=O)N2CCCC2)cc1)NCc1ccccc1 | inactive
5 | COc1cccc2sc3ccc(C#CC4(O)CCCCC4)cc3c(=O)c12 | inactive
6 | CCN(Cc1ccccc1)c1ccc(/C=N/N=C(N)N)cc1 | inactive
7 | O=C(CN1CCC(NC(=O)c2ccc(Br)cc2)CC1)NCc1cccs1 | inactive
8 | COc1ccccc1NC(=O)CN(c1ccc(C23CC4CC(CC(C4)C2)C3)cc1)S(C)(=O)=O | inactive
9 | O=C(Nc1cccc2ccccc12)c1ccc(OC(=S)N2CCOCC2)cc1 | inactive
10 | C/C(CC1(O)C(=O)Nc2ccccc21)=N\O (configuration not stated) | inactive
11 | CCC(=O)Nc1cc(-c2nn(CC(=O)N3CCCCC3)c(=O)c3ccccc23)ccc1N1CCOCC1 | inactive
12 | O=C(O)CCc1nc2cc(C(F)(F)F)ccc2n(Cc2ccccc2)c1=O | inactive
13 | COc1ccccc1/C=C/C=N/NC(=O)CN1CCN(S(=O)(=O)c2ccc(C)cc2)CC1 | inactive
14 | COCCCNC(=S)NCCNc1nc2cc(C)cc(C)c2cc1C#N | inactive
15 | COc1ccc(Cl)cc1C(=O)Nc1ccc2c(c1)OCO2 | inactive
16 | COC(C/C=C/[C@@H](O)[C@H](C)OCc1ccccc1)OC | inactive
17 | CCOC(=O)c1ccc(NC(=O)N2CCN(Cc3ccccc3)CC2)cc1 | inactive
18 | COc1ccc(-c2nc3ncccc3o2)cc1NC(=O)c1ccco1 | inactive
19 | COc1cc(-c2nc3ccccn3c2/N=C/c2cccc(OC)c2O)ccc1O | inactive

Row | SMILES | outcome
20 | COc1ccc(Cn2c(N)c(S(=O)(=O)c3cccs3)c3nc4ccccc4nc32)cc1 | inactive
21 | CC(C)NCC(O)COCCOc1ccc(Br)cc1 (configuration not stated) | inactive
22 | Cc1nn(CCC(=O)O)c2nc(-c3cccnc3)cc(C(F)(F)F)c12 | inactive
23 | COc1ccc(C2Nc3ccccc3C(=O)N2Cc2ccccc2)cc1COc1ccccn1 (configuration not stated) | inactive
24 | CC(NC(=O)/C(C#N)=C/c1ccc(Cl)c([N+](=O)[O-])c1)c1ccccc1 (configuration not stated) | inactive
25 | COc1ccc2[nH]c(C(=O)NCCCn3ccnc3)cc2c1 | inactive
26 | Cc1cc(C)n(Cc2ccc(NC(=O)c3ccc(COc4ccccc4Br)cc3)cc2)n1 | inactive
27 | COc1ccc(C(=O)/C=C/c2ccc(OC)cc2OC)c(O)c1 | inactive
28 | O=C(C1CCC(=O)N(C2CC2)C1)N1CCN(c2ccccc2Cl)CC1 (configuration not stated) | inactive
29 | Cc1ccc(/C=N/NC(=O)c2nnn(-c3nonc3N)c2C(C)C)o1 | inactive
30 | COc1ccc(CN2CCN(C(c3ccc(F)cc3)c3ccc(F)cc3)CC2)c(OC)c1OC | inactive
31 | Cc1cccc(OCCN2C(=O)C(=O)c3cc(C)ccc32)c1 | inactive
32 | CCN(Cc1ccccc1)S(=O)(=O)c1ccc(C(=O)N(CCCN(C)C)c2nc3c(C)c(C)ccc3s2)cc1 | inactive
33 | CCOc1cc(CNC2CCCC2)ccc1OCc1ccccc1Cl | inactive
34 | CN(C)CCN(C(=O)c1ccc2ccccc2c1)c1nc2ccc(F)cc2s1 | inactive
35 | Cc1cc(=O)n2ccccc2c1C#N | inactive
36 | NC(=NCCCCCCN=C(N)/N=C(\N)Nc1ccc(Cl)cc1)/N=C(\N)Nc1ccc(Cl)cc1 | inactive
37 | CCCCCc1ccc(OCCOCCn2c[n+](C)c3ccccc32)c(CCCCC)c1 | inactive
